Compounds with a hit are over-represented: about 4.1% of the library has one in this group of screens.
NSD2 HMT inh: blocks human histone methyltransferase NSD2 | O96028 | NSD2 peptide methylation, AlphaScreen, 120 min | 310,000 compounds, 0.54% hits | AID 743445 | inhibition, % at 12.5 µM; in the data active = inhibition above about 50%
Target sequence (O96028 whole entry, looked up): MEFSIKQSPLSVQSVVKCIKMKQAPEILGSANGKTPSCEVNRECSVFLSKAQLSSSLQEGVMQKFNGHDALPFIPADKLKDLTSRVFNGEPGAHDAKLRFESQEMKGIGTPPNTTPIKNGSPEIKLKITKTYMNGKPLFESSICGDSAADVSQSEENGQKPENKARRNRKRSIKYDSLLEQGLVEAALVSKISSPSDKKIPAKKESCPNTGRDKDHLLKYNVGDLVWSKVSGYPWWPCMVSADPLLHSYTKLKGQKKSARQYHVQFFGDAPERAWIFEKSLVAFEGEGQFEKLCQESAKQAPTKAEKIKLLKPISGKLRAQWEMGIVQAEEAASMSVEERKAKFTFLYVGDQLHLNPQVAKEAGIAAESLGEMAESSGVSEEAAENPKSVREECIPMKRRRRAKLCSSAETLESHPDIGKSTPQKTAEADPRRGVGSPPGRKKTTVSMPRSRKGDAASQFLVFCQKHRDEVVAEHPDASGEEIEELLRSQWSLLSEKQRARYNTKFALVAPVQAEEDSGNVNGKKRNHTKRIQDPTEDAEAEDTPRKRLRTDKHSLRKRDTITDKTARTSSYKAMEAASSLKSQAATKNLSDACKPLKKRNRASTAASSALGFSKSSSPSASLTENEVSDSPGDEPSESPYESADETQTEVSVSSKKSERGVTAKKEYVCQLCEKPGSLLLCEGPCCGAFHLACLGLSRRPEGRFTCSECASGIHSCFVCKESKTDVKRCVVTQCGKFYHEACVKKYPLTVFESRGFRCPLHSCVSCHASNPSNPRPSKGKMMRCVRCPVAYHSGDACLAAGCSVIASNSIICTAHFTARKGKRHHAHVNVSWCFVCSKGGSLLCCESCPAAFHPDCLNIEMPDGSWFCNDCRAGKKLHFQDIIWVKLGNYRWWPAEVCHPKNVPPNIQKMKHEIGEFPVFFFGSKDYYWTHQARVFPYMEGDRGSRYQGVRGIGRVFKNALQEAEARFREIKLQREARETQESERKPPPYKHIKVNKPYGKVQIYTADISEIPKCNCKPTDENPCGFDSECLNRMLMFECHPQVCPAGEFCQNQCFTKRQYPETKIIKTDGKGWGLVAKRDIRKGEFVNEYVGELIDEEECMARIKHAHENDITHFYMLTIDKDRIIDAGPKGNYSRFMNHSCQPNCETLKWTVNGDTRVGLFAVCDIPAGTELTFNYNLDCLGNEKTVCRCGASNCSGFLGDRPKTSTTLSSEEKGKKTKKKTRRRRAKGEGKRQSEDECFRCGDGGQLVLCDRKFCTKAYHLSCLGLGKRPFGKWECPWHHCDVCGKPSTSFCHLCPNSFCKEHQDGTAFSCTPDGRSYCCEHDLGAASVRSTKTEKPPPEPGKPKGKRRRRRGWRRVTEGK
PglD DTNB: inhibitors of Campylobacter jejuni PglD acetyltransferase | 360,000 compounds, 0.098% hits | inhibition, % at 12.5 µM | purified PglD enzyme, DTNB colorimetric CoA detection; in the data active = inhibition above about 16%, passing the limit was not always enough
Env fusion inh: inhibitors of HIV Env-mediated cell fusion | HeLa-JRFL Env/CEM21 cell fusion, luciferase | inhibition, % at 12.3 µM | 360,000 compounds, 1.1% hits;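 active = mean replicate inhibition score of at least 50 and every replicate individually at or above 50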;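 note: 0% = plate neutral controls and 100% = maraviroc near 300 nM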
CFTR F508del cor: CFTR F508del correction in bronchial cells | CFBE cells, YFP halide quenching; stimulated with forskolin plus potentiator P3; % fluorescence drop versus neutral controls | activity (quench increase), % at 7.58 µM | 350,000 compounds, 0.36% hits;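 active = mean added fluorescence quench of at least 8% versus neutral control, with both replicates also reaching 8%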;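 note: cells transiently co-express mutant CFTR-F508del with the halide-sensitive YFP; corrector assay measuring rescue of mutant channel to the surface after 24 h compound exposure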
ALR H2O2 inh: inhibitors of human sulfhydryl oxidase ALR. P55789. inhibition, % (no concentration beside the values). AID 485317. 290,000 compounds, 3.8% hits. purified ALR, DTT oxidation, H2O2 HRP-luminol luminescence;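 active = mean replicate inhibition above about 79%, with every replicate also reaching it, limit read from the data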
Casp6 inh: caspase-6 (human) enzyme inhibition; inhibition, % at 12.5 µM; 350,000 compounds, 0.53% hits; AID 686996; P55212; purified caspase-6, Z-VEID-R110 cleavage fluorescence;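 active = mean inhibition across replicates at least about 35%, with every replicate also reaching that limit, limit read from the data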;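 note: 0% = median of neutral control wells and 100% = no fluorescence left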
Starred values were filed as active, the others as inactive; ? = inconclusive; / = not tested or not shown; + = active, no number; [ ] = another dose, or the depositor's remark.

SMILES | NSD2 HMT inh | PglD DTNB | Env fusion inh | CFTR F508del cor | ALR H2O2 inh | Casp6 inh
COc1ccc(OCc2cc(/C=N\NC(=O)c3ccccc3)ccc2OC)cc1 | 1 | 10 | 26 | 3 | -6 | -4
COCCNC(=O)CSc1c2c(nc3ccc(Cl)cc13)CCCC2 | / | / | 2 | / | 98* | 2
COc1ccc2c3c(n(C)c2c1)[C@@H](CO)N(C(=O)c1cccc(F)c1)CC31CCN(C(=O)c2cccc(F)c2)CC1 | / | / | / | -1 | / | /
COc1ccc(C(=O)CSc2[nH]c(=O)cc(C(F)(F)F)c2C#N)cc1 | -3 | / | 2 | -2 | 98* | 0
O=C(O)/C=C/C(=O)Nc1ccccc1C(=O)OCC(=O)c1ccc2c(c1)OCCO2 | 0 | / | -8 | 0 | 88* | 2
CC1(C)CC(N2CCCC2)=CC(=[N+]2CCCCC2)C1 | 0 | 3 | 46 | / | 3 | -1
Cc1ccc(S(=O)(=O)NCC[C@@H]2CC[C@H](NC(=O)Nc3ccccc3F)[C@H](CO)O2)cc1 | / | 5 | 27[16.7 µM] | 2 | / | -3
O=C(CSc1nc2ccccc2c(=O)[nH]1)Nc1cccc([N+](=O)[O-])c1 | -3 | -1 | 63* | -1 | -2 | -1
O=C(c1cccnc1)N1CC(=O)N2[C@H](CO)[C@@H](c3ccc(/C=C/c4ccccc4)cc3)[C@@H]2C1 | / | / | / | -2 | / | /
C=CCn1c(SCC(=O)NCCC2=CCCCC2)nc2ccc(Cl)cc2c1=O | / | -2 | 63* | / | -4 | /
CS(=O)(=O)N1N=C(c2cccs2)CC1c1ccccc1 (configuration not stated) | -1 | -5 | 1 | -1 | -10 | 2
CC(C)(C)C(=O)[C@@H]1[C@@H]2C(=O)N(C3CCCCC3)C(=O)[C@@H]2[C@H]2c3ccccc3C=CN12 | 125* | -193 | -16 | / | ? | /
COc1ccc2c3c(n(C)c2c1)[C@@H](CO)N(C(=O)Cc1ccccc1)CC31CCN(C)CC1 | / | / | / | 0 | / | /
CC(Cc1ccc(O)c(O)c1)C(C)Cc1ccc(O)c(O)c1 (configuration not stated) | / | / | / | / | 99* | /
C/C=C/c1ccc2c(c1)O[C@H](CN(C)C(=O)Cc1cccnc1)[C@@H](C)CN([C@@H](C)CO)S2(=O)=O | / | 0 | -103[16.7 µM] | 1 | / | -3
Cc1ccccc1NC(=O)/C(=C/c1ccco1)c1ccccc1 | 2 | -3 | / | / | 83* | /
CCOCCOC(=O)c1[nH]c2c(c1C)C(=O)CC(c1ccc(OC)c(OC)c1)C2 (configuration not stated) | 0 | 14 | 16 | 2 | -1 | /
Clc1cccc(-c2ccc(C=Nc3ccc(N4CCOCC4)cc3)o2)c1Cl | -1 | / | 30 | 14* | / | -2
CC(=O)Nc1ccc2[nH]c3ccccc3c2c1 | 0 | / | / | / | 6 | /
CCOC(=O)N1CCN(C2=C(NS(=O)(=O)c3ccc(NC(C)=O)cc3)C(=O)c3ccccc3C2=O)CC1 | 48 | / | 16 | 0 | -5 | 19
COc1ccc(C(=O)CN2C(=O)c3ccccc3S2(=O)=O)cc1 | / | 4 | 72* | 1 | 8 | -1
O=C(Cc1ccc(F)cc1)N1CCN=C1SCc1ccc([N+](=O)[O-])cc1 | 1 | / | 42 | / | 99* | -4
Cc1cccc(S(=O)(=O)N2CCCCN3[C@H](CO)[C@@H](c4ccc(C#CC(C)C)cc4)[C@@H]3C2)c1 | / | 14 | / | -2 | / | -1
COc1ccc(CCNc2nc(-c3ccc(NC(C)=O)cc3)cs2)cc1OC | 1 | -6 | 19 | -3 | 97* | -3
COc1cc(NC(=O)CSc2c3c(nc4ccccc24)CCC3)cc(OC)c1OC | -3 | 0 | -14 | 0 | 98* | 0
SMILES | NSD2 HMT inh | PglD DTNB | Env fusion inh | CFTR F508del cor | ALR H2O2 inh | Casp6 inh
CCN(CC)c1ccc(/C=N/NC(=O)OC(C)(C)C)cc1 | 5 | 5 | -11 | / | 99* | 0
COc1ccc(-c2nc(CS(=O)CC(=O)N3CCCC3)c(C)o2)cc1 (configuration not stated) | / | -1 | 11 | -2 | 99* | -4
CCOc1ccc(NC(=O)c2cccc3ccccc23)cc1 | 0 | -14 | -24 | 6 | 3 | -3
CO[C@H]1CN(C)C(=O)c2ccc(NC(=O)Nc3ccc(Cl)cc3)cc2OC[C@H](C)NC[C@H]1C | / | / | / | -3 | / | /
CSc1nc2ccc(S(=O)(=O)Nc3c(C)n(C)n(-c4ccccc4)c3=O)cc2s1 | -1 | -1 | / | / | 99* | /
COC(=O)c1ccc(CSc2nc3ccc(C)cc3[nH]2)o1 | 1 | 4 | / | / | 95* | /
COc1ccccc1C1CC(=O)NC(SCC(=O)Nc2ccccc2)=C1C#N (configuration not stated) | / | -3 | 23 | -1 | / | 2
CCN(CC)c1ccc(/C=N/NC(=O)Nc2ccccc2)cc1 | 1 | / | -52 | 1 | 34 | -1
CO[C@@H](CN(C)C(=O)c1ccccc1F)[C@@H](C)CN([C@H](C)CO)S(=O)(=O)c1ccc(Cl)cc1 | / | 3 | / | 2 | / | 2
O=C(NCc1ccccn1)c1n[nH]c(=O)c2ccccc12 | -5 | -4 | -5 | 8.6* | -8 | -1
O=C(NC1CCCCC1)c1sc(=S)n2c1[nH]c(=O)c1ccccc12 | 12 | 0 | 6 | / | 97* | /
c1ccc(NN=C2c3ccccc3-c3ccccc32)cc1 | -1 | -1 | 11 | 5 | / | -4
C[C@H]1CN([C@@H](C)CO)C(=O)CCCn2nncc2CO[C@H]1CN(C)Cc1ccc(Cl)c(Cl)c1 | / | 0 | 21[16.7 µM] | -3 | / | 2
COc1ccccc1-c1nnc(Sc2nc([N+](=O)[O-])nn2C)o1 | 2 | / | 126* | / | -19 | /
Cc1ccnc(NS(=O)(=O)c2ccc(NC(=O)c3ccc(S(=O)(=O)N4CCCC4)cc3)cc2)n1 | 1 | / | 14 | / | -2 | 3
C=CCc1cc(Cl)ccc1OCCOCCNC(C)CC (configuration not stated) | 6 | 0 | 10 | 2 | -86 | -2
C[C@@H]1CN([C@@H](C)CO)C(=O)c2cc(NC(=O)c3ccccc3)ccc2O[C@@H](C)CCCCO[C@@H]1CN(C)Cc1ccc(C(=O)O)cc1 | / | 6 | -6[16.7 µM] | 1 | / | 1
C[C@@H]1CN([C@H](C)CO)C(=O)c2cc(NS(C)(=O)=O)ccc2O[C@@H](C)CCCCO[C@@H]1CN(C)C | / | 3 | -1[16.7 µM] | -1 | / | 0
CO[C@@H]1CN(C)C(=O)c2ccc(NC(=O)Nc3cccc(F)c3)cc2OC[C@H](C)N(C(C)=O)C[C@@H]1C | / | 5 | -3[16.7 µM] | 0 | / | /
Nn1c(Cc2ccccc2)n[nH]c1=S | -7 | -6 | 0 | -2 | 95* | -3
COCC#Cc1cnc2c(c1)C(=O)N([C@H](C)CO)C[C@H](C)[C@H](CN(C)C(=O)C1CC1)O2 | / | 0 | -14[16.7 µM] | 3 | / | -3
C[C@@H]1CN([C@H](C)CO)C(=O)c2cc(NS(C)(=O)=O)ccc2O[C@@H]1CN(C)Cc1ccc(Cl)c(Cl)c1 | / | -1 | 2[16.7 µM] | 4 | / | 1
C[C@@H]1CN([C@@H](C)CO)C(=O)c2cccc(NS(=O)(=O)c3ccc(F)cc3)c2O[C@@H]1CN(C)Cc1ccc(-c2ccccc2)cc1 | / | -1 | 75*[16.7 µM] | -13 | / | /
Cc1ccc2cc3c(N)c(C(=O)Nc4c(C)[nH]c(=O)[nH]c4=O)sc3nc2c1 | 1 | 0 | -12 | / | 96* | /
CC(C)c1c(O)nc(SCC(=O)Nc2ccc3c(c2)CCC3)[nH]c1=O | 5 | 18 | / | / | 99* | /

High-throughput results deposited in PubChem by Broad Institute.
